Source: the supplement of paper PMC12494721
Structures can show the parent of a compound that is named as a salt.

How the values were obtained:
Conditions in all cases: incubation time: 27 h, anaerobic, 37 °C;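 for the amine columns active = adjusted P below 0.05 in both replicates with a change the same way and a mean fold change under 0.8 or over 1.25; inactive = the rest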
[1] = tested on: Clostridium sporogenes DSM 1664; test: growth (OD595) fold change vs plate DMSO controls (fold change (ratio)); higher = more growth
In short: (§1)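 Shaken 96-well cultures in mGAM, grown anaerobically for 27 h at 37 °C, were read at 595 nm. OD came from blank-subtracted readings, corrected for background with 20 µM compound solutions in water and scaled by a calibration factor of 5. Growth is the fold change versus the plate's median DMSO control. Values average 2 biological replicates, and any fold change above 1.5 is NA.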

[2] = tested on: Escherichia coli IAI1; test: as above
In short: as §1

[3] = tested on: Klebsiella aerogenes DSM 30053; test: as above
In short: as §1

[4] = tested on: Ruminococcus gnavus DSM 108212; test: as above
In short: as §1

[5] = tested on: Klebsiella aerogenes DSM 30053; test: fold change of Histamine concentration vs plate DMSO controls (fold change (ratio)); higher = more amine produced, active = hit call of the paper (significant change in both replicates, either direction)
In short: (§2)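 Each value is the fold change relative to DMSO-only wells on the same plate. Four gut bacterial strains were grown anaerobically in mGAM at 37 °C for 27 h in 80 µL wells, starting at OD 0.1 before a 1:1 dilution, with compounds at 20 µM final (sweeteners 50 µM). Whole cultures were extracted with cold acetonitrile/methanol containing 0.1% formic acid, centrifuged, and amines were quantified by LC–triple-quadrupole MS (dynamic MRM) against external calibration curves with within-batch drift correction. Values are means of 2 biological replicates.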

[6] = tested on: Clostridium sporogenes DSM 1664; test: fold change of Tryptamine concentration vs plate DMSO controls (fold change (ratio)); higher = more amine produced, active = hit call of the paper (significant change in both replicates, either direction)
In short: as §2

[7] = tested on: Ruminococcus gnavus DSM 108212; test: as above
In short: as §2

[8] = tested on: Escherichia coli IAI1; test: fold change of Putrescine concentration vs plate DMSO controls (fold change (ratio)); higher = more amine produced, active = hit call of the paper (significant change in both replicates, either direction)
In short: as §2

[9] = tested on: Klebsiella aerogenes DSM 30053; test: as above
In short: as §2

[10] = tested on: Escherichia coli IAI1; test: fold change of Cadaverine concentration vs plate DMSO controls (fold change (ratio)); higher = more amine produced, active = hit call of the paper (significant change in both replicates, either direction)
In short: as §2

[11] = tested on: Klebsiella aerogenes DSM 30053; test: as above
In short: as §2

[12] = tested on: Ruminococcus gnavus DSM 108212; test: fold change of 2-Phenylethylamine concentration vs plate DMSO controls (fold change (ratio)); higher = more amine produced, active = hit call of the paper (significant change in both replicates, either direction)
In short: as §2

| SMILES | growth [1] | growth [2] | growth [3] | growth [4] | fold change of Histamine concentration [5] | fold change of Tryptamine concentration [6] | fold change of Tryptamine concentration [7] | fold change of Putrescine concentration [8] | fold change of Putrescine concentration [9] | fold change of Cadaverine concentration [10] | fold change of Cadaverine concentration [11] | fold change of 2-Phenylethylamine concentration [12] |
| --- | --- | --- | --- | --- | --- | --- | --- | --- | --- | --- | --- | --- |
| COc1cc(NS(=O)(=O)c2ccc(N)cc2)nc(OC)n1 [Sulfadimethoxine] (20 µM) | 0.79 | 0.992 | 1.1 | 1.01 | 0.891 (inactive) | 1.05 (inactive) | 1.29 (active) | 0.887 (inactive) | 0.946 (inactive) | 0.888 (inactive) | 1.03 (inactive) | 1.53 (active) |
| CCN(CC)C(=O)/C(C#N)=C/c1cc(O)c(O)c([N+](=O)[O-])c1 [Entacapone] (20 µM) | 0.868 | 0.974 | 1.06 | 1.07 | 1.01 (inactive) | 0.961 (inactive) | 0.929 (inactive) | 0.993 (inactive) | 1.03 (inactive) | 0.977 (inactive) | 0.995 (inactive) | 0.896 (inactive) |
| O=C(CCCN1CCN(c2ccccn2)CC1)c1ccc(F)cc1 [Azaperone] (20 µM) | 1.12 | 1.24 | 0.974 | 1.12 | 1.01 (inactive) | 1.14 (inactive) | 0.963 (inactive) | 1.31 (inactive) | 0.987 (inactive) | 0.84 (inactive) | 1.01 (inactive) | 0.998 (inactive) |
| C/C(=C1\CCOC(=O)S1)N(C=O)Cc1cnc(C)nc1N [Cycotiamine] (20 µM) | 0.964 | 0.988 | 0.991 | 1.01 | 1.01 (inactive) | 1.02 (inactive) | 1.03 (inactive) | 0.971 (inactive) | 1.01 (inactive) | 1.01 (inactive) | 0.999 (inactive) | 1.06 (inactive) |
| CC(=O)Oc1ccccc1C(=O)Oc1ccccc1C(=O)O [Acetylsalicylsalicylic acid] (20 µM) | 1.05 | 1 | 0.995 | 0.881 | 1.02 (inactive) | 1.01 (inactive) | 1.06 (inactive) | 1.01 (inactive) | 0.998 (inactive) | 0.983 (inactive) | 1.01 (inactive) | 1.11 (inactive) |
| O=C(NCC1CCCCN1)c1cc(OCC(F)(F)F)ccc1OCC(F)(F)F (stereo not drawn) [Flecainide acetate] (20 µM) | 0.94 | 0.991 | 1.01 | 0.997 | 1 (inactive) | 0.99 (inactive) | 1.03 (inactive) | 0.98 (inactive) | 0.976 (inactive) | 0.987 (inactive) | 0.989 (inactive) | 1.06 (inactive) |
| O=C(COc1ccc(Cl)cc1)N1CCN(Cc2ccc3c(c2)OCO3)CC1 [Fipexide hydrochloride] (20 µM) | 1.05 | 0.947 | 0.961 | 0.87 | 1 (inactive) | 0.943 (inactive) | 0.945 (inactive) | 1 (inactive) | 1.01 (inactive) | 0.953 (inactive) | 1.01 (inactive) | 0.916 (inactive) |
| C=C(C)[C@@H]1CC=C(/C=N/O)CC1 [Perillartine] (50 µM) | 1.04 | 1.04 | 1.09 | 1.11 | 0.933 (inactive) | 1.02 (inactive) | 1 (inactive) | 0.985 (inactive) | 1.03 (inactive) | 0.99 (inactive) | 1.02 (inactive) | 1 (inactive) |
| C[C@H]1[C@H](OC(=O)CCC(=O)O)O[C@@H]2O[C@@]3(C)CC[C@H]4[C@H](C)CC[C@@H]1[C@@]24OO3 [Artesunate] (20 µM) | 1.08 | 1.01 | 1.03 | 0.931 | 1.04 (inactive) | 1.05 (inactive) | 0.879 (inactive) | 0.992 (inactive) | 1.01 (inactive) | 0.99 (inactive) | 0.982 (inactive) | 0.834 (inactive) |
| CC(C[N+](C)(C)C)OC(N)=O (stereo not drawn) [Bethanechol chloride] (20 µM) | 0.85 | 0.962 | 0.937 | 0.707 | 0.98 (inactive) | 1.01 (inactive) | 1.01 (inactive) | 1.03 (inactive) | 1.01 (inactive) | 1 (inactive) | 1 (inactive) | 1.01 (inactive) |
| C[C@H](O)[C@H](O)[C@H]1CNc2[nH]c(N)nc(=O)c2N1 [Sapropterin dihydrochloride] (20 µM) | 1.12 | 0.893 | 0.928 | 0.813 | 0.931 (inactive) | 0.972 (inactive) | 0.945 (inactive) | 1.01 (inactive) | 1.01 (inactive) | 1.03 (inactive) | 1.01 (inactive) | 0.911 (inactive) |
| CCCOc1ccccc1-c1nc2[nH]nnc2c(=O)[nH]1 [Zaprinast] (20 µM) | 1.03 | 0.972 | 1 | 1.2 | 0.988 (inactive) | 1.01 (inactive) | 1.01 (inactive) | 0.969 (inactive) | 1 (inactive) | 0.974 (inactive) | 1 (inactive) | 1.06 (inactive) |
| COc1cc(/C=C/C(=O)N2CCN(CC(=O)N3CCCC3)CC2)cc(OC)c1OC [Cinepazide maleate] (20 µM) | 1.13 | 1.06 | 1.02 | 1.02 | 1.03 (inactive) | 1.07 (inactive) | 1.1 (inactive) | 1.01 (inactive) | 0.911 (inactive) | 0.933 (inactive) | 1.06 (inactive) | 1.14 (inactive) |
| CCc1ccc(C(=O)C(C)CN2CCCCC2)cc1 (stereo not drawn) [Eperisone Hydrochloride] (20 µM) | 1.04 | 0.959 | 0.959 | 0.991 | 0.995 (inactive) | 1.04 (inactive) | 0.954 (inactive) | 0.986 (inactive) | 0.98 (inactive) | 0.992 (inactive) | 0.991 (inactive) | 1.02 (inactive) |
| CC(=O)O[C@]1(C(C)=O)CC[C@H]2[C@@H]3C=C(Cl)C4=CC(=O)CC[C@]4(C)[C@H]3CC[C@@]21C [Chlormadinone acetate] (20 µM) | 1.01 | 1 | 0.994 | 0.974 | 1.04 (inactive) | 0.965 (inactive) | 0.931 (inactive) | 1.04 (inactive) | 1.02 (inactive) | 1.02 (inactive) | 0.995 (inactive) | 0.895 (inactive) |
| Nc1nc(N)c2nc(-c3ccccc3)c(N)nc2n1 [Triamterene] (20 µM) | 1.09 | 0.967 | 0.969 | 1.25 | 1.05 (inactive) | 0.928 (inactive) | 0.966 (inactive) | 0.8 (inactive) | 1.01 (inactive) | 1.04 (inactive) | 0.988 (inactive) | 0.907 (inactive) |
| Nc1ccc(C(=O)NCC(=O)O)cc1 [Aminohippuric acid] (20 µM) | 0.256 | 0.163 | 0 | 0.295 | 0.944 (inactive) | 0.982 (inactive) | 1.03 (inactive) | 1.04 (inactive) | 1.01 (inactive) | 0.988 (inactive) | 1.01 (inactive) | 1.03 (inactive) |
| CC1CC(OC(=O)c2ccccc2O)CC(C)(C)C1 (stereo not drawn) [Homosalate] (20 µM) | 1.2 | 0.987 | 0.984 | 1.1 | 1.04 (inactive) | 0.994 (inactive) | 0.952 (inactive) | 1.23 (inactive) | 1 (inactive) | 1 (inactive) | 0.986 (inactive) | 0.922 (inactive) |
| Nc1ccc(S(=O)(=O)Nc2cnc3ccccc3n2)cc1 [Sulfaquinoxaline sodium salt] (20 µM) | 1.03 | 1.01 | 0.991 | 0.994 | 1.04 (inactive) | 0.987 (inactive) | 0.985 (inactive) | 0.911 (inactive) | 1.02 (inactive) | 1.01 (inactive) | 0.991 (inactive) | 0.981 (inactive) |
| CC(C)NCC(O)COc1ccc(CCOCC2CC2)cc1 (stereo not drawn) [Betaxolol hydrochloride] (20 µM) | 1.11 | 0.969 | 1.07 | 0.967 | 0.935 (inactive) | 0.955 (inactive) | 1 (inactive) | 1.02 (inactive) | 0.994 (inactive) | 0.99 (inactive) | 1 (inactive) | 1.01 (inactive) |
| Clc1ccc(C(Cn2ccnc2)OCc2csc3c(Cl)cccc23)c(Cl)c1 (stereo not drawn) [Sertaconazole nitrate] (20 µM) | 0.896 | 1.1 | 0.993 | 0.501 | 0.978 (inactive) | 1.12 (inactive) | 0.435 (active) | 1.08 (inactive) | 0.954 (inactive) | 0.973 (inactive) | 1.03 (inactive) | 0.591 (inactive) |
| CC(C)C(=O)OCC(=O)[C@@]12O[C@H](C3CCCCC3)O[C@@H]1C[C@H]1[C@@H]3CCC4=CC(=O)C=C[C@]4(C)[C@H]3[C@@H](O)C[C@@]12C [Ciclesonide] (20 µM) | 1.08 | 1.12 | 1.01 | 1.17 | 1.02 (inactive) | 0.953 (inactive) | 0.966 (inactive) | 1.11 (inactive) | 0.999 (inactive) | 0.979 (inactive) | 0.99 (inactive) | 0.956 (inactive) |
| Cc1cccc(C)c1NC(=O)C(C)N (stereo not drawn) [Tocainide hydrochloride] (20 µM) | 0.909 | 1.02 | 0.994 | 1.06 | 1.06 (inactive) | 1.01 (inactive) | 1.02 (inactive) | 1.03 (inactive) | 1 (inactive) | 0.983 (inactive) | 0.976 (inactive) | 1.05 (inactive) |
| OC(CCN1CCCCC1)(c1ccccc1)C1CCCCC1 (stereo not drawn) [Trihexyphenidyl-D,L hydrochloride] (20 µM) | 1.05 | 1.11 | 1.02 | 0.865 | 0.954 (inactive) | 1.01 (inactive) | 0.874 (inactive) | 1.17 (inactive) | 0.97 (inactive) | 0.697 (inactive) | 0.984 (inactive) | 0.92 (inactive) |
